# Source: PubChem BioAssay (NCATS)
# Several values for one entry are separate records, joined by “and”; a condition that tells them apart may be missing. Equal entries are not always repeated. Unmarked numbers belong to inactive results. Results filed as inconclusive are left out. A call without a number means that no potency is given here. Activity calls are given as the source filed them. Unless noted, calls come from the whole dose curve; as a rule, active = well fitted curve in either direction with a large enough effect (not every such curve was filed as active); inconclusive = small, poorly fitted or top-dose-only effect, or another doubt; inactive = flat fitted curve, though single readings scatter.
# Columns and labels:
# [1] = Stat Signaling Pathway (AID 446); conditions: ME-180 (cervical carcinoma) SIE beta-lactamase reporter, IL-6 stimulated, 5 h;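 note: ME-180 cervical cancer cells given 40 pM IL-6 alongside compound; SIE-controlled beta-lactamase reporter measured as 460/530 nm FRET emission ratio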
# Outline: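 Emission at 460 and 530 nm (excitation 405 nm) reports SIE-controlled beta-lactamase in ME-180 cells. Cells received compound with 40 pM IL-6 for 5 hrs at 37 C; data scaled between 300 pM IL-6 and 125 nM JAK-inhibitor controls.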
# [2] = target: Glucocorticoid receptor (Homo sapiens) (UniProt P04150); test: GR-GFP Redistribution (AID 450;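 active = compounds whose dose series gives a full or clear partial fitted curve of increased nuclear translocation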; note: potency is the fitted concentration of half-maximal effect); conditions: U2OS GR-GFP nuclear translocation, laser cytometry, 2 h
# Chain of Glucocorticoid receptor (Homo sapiens) (P04150 whole entry, looked up): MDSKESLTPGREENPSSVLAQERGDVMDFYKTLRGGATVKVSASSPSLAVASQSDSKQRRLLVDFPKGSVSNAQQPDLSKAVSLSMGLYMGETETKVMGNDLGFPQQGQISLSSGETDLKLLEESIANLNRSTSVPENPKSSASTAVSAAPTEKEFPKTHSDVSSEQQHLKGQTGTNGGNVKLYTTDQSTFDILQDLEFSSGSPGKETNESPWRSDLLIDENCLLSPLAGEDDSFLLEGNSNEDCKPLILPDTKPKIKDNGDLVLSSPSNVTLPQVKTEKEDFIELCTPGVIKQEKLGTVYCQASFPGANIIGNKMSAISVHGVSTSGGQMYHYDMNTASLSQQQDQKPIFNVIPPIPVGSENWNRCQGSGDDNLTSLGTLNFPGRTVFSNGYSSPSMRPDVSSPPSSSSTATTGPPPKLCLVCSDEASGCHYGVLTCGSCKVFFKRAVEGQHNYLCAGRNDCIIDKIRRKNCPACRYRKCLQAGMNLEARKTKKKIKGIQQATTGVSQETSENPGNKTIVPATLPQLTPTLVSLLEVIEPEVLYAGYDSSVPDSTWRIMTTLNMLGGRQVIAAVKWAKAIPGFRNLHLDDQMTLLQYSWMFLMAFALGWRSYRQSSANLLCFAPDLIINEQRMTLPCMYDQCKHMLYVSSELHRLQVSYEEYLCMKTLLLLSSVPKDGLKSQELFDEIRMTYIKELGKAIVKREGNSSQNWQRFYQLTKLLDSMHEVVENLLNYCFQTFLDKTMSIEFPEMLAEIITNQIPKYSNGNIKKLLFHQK
# [3] = target: 3',5'-cyclic-AMP phosphodiesterase 4B (Homo sapiens) (UniProt Q07343); test: qHTS Assay for Inhibitors of PDE-IV (AID 607; active = well fitted activation curve with a large enough effect in the main read-out, with a control signal flat, not every such curve was filed as active); conditions: HEK293 ACTOne CNG channel cells, membrane potential fluorescence; series mostly up to 22.9 µM
# Chain of 3',5'-cyclic-AMP phosphodiesterase 4B (Homo sapiens) (Q07343 whole entry, looked up): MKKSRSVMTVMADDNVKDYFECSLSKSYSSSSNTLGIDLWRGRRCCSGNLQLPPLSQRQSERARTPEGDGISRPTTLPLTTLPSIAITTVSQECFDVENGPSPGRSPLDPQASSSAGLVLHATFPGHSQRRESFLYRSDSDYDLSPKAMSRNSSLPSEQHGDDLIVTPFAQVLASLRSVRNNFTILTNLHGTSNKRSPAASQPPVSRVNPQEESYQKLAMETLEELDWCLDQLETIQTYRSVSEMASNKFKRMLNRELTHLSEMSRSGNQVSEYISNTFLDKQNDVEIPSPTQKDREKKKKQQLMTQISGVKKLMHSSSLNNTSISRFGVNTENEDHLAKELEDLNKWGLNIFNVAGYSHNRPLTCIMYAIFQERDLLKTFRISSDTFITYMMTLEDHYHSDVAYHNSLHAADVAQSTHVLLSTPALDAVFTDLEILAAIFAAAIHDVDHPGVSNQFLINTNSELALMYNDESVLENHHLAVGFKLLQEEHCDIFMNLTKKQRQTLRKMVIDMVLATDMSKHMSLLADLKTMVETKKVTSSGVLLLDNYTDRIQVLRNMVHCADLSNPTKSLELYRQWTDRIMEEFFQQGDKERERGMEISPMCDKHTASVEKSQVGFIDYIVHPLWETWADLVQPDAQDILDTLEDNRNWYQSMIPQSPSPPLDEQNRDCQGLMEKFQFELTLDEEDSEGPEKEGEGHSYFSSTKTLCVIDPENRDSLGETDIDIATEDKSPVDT
# Outline: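 The readout is membrane depolarisation from a cAMP-sensing CNG channel, detected with a potential dye at ex 535/em 590. Cells were HEK293-derived (endogenous PDE-IV) at 1000 cells/well, titrated up to 22.9 uM final.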
# [4] = target: Mitogen-activated protein kinase 10 (Mus musculus) (UniProt Q61831); test: JNK3 AlphaScreen Assay (AID 530); conditions: JNK3 lysate, c-Jun phosphorylation; series mostly up to 57.1 µM;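 note: kinase came from lysate of stimulated human HepG2 cells; signal reports phosphorylation of biotinylated GST-cJun 1-79 at Ser73 with 10 µM ATP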
# Outline: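 Kinase buffer: 20 mM Tris-HCl pH 7.6, 10 mM MgCl2, 1 mM DTT, 0.1 mM Na3VO4, 0.01% Tween-20; ATP 10 uM. Substrate biotin-GST-cJun(1-79), enzyme from activated HepG2 lysates. Detection by Ser73 phospho-antibody AlphaScreen.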
# [5] = target: Guanine nucleotide-binding protein G(i) subunit alpha-1 (Homo sapiens) (UniProt P63096); test: qHTS Assay for Inhibitors of RGS12 GoLoco Motif Activity (Green Fluorophore) (AID 879; active = well fitted curve in the direction sought with a large enough effect; an effect the other way counts as inactive or inconclusive;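 note: negative values mean loss of peptide binding seen as reduced polarization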); conditions: Galphai1/FITC-RGS12 GoLoco peptide, fluorescence polarization; series mostly up to 57.1 µM
# Chain of Guanine nucleotide-binding protein G(i) subunit alpha-1 (Homo sapiens) (P63096 whole entry, looked up): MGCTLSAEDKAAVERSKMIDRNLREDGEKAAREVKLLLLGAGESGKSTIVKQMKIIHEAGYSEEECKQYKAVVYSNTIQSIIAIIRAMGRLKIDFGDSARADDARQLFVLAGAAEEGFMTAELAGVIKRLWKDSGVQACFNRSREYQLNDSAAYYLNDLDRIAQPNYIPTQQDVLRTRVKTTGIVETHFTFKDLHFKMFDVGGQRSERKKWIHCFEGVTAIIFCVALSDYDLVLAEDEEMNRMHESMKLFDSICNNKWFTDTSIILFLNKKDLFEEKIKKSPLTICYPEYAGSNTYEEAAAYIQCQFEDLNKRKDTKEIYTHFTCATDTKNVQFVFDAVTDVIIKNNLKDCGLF
# Outline: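 A drop in FITC polarization marked displacement of the FITC-tagged RGS12 GoLoco peptide (10 nM) from Gαi1 (50 nM). Compounds were incubated 10 min at room temperature in Tris pH 7.5 buffer containing 150 mM NaCl, 0.1 mM GDP and 0.05% NP40; unlabeled peptide titration served as control.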
# [6] = Cell Viability - HUV-EC-C (AID 542; active = well fitted curve in the direction sought with a large enough effect; an effect the other way counts as inactive or inconclusive;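 note: cells exposed to compound for 40 hours; nearly all actives have a fitted effect of over 35% in size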); conditions: HUV-EC-C endothelial cell viability, qHTS; series mostly up to 92.2 µM
# Outline: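 Luminescent ATP read-out (CellTiter-Glo, 20 min room temperature) after 40 hr compound treatment of HUV-EC-C cells at 37 °C. Concentration-response data fitted with the standard Hill equation to give AC50; tamoxifen and doxorubicin served as positive controls.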
# [7] = Cell Viability - H-4-II-E (AID 543; active = well fitted curve in the direction sought with a large enough effect; an effect the other way counts as inactive or inconclusive;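 note: cells exposed to compound for 40 hours; nearly all actives have a fitted effect of over 35% in size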); conditions: H-4-II-E rat hepatoma viability; series mostly up to 92.2 µM
# Outline: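 qHTS, rat hepatoma H-4-II-E, 1500 cells/well; 40 hr compound exposure, 37 °C; CellTiter-Glo ATP luminescence after 20 min RT; AC50 by standard Hill fit.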
# [8] = Cell Viability - SH-SY5Y (AID 544; active = well fitted curve in the direction sought with a large enough effect; an effect the other way counts as inactive or inconclusive;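 note: cells exposed to compound for 40 hours; nearly all actives have a fitted effect of over 55% in size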); conditions: SH-SY5Y neuroblastoma cell viability; series mostly up to 92.2 µM
# Outline: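 SH-SY5Y, 1500 cells/well, 5 hr pre-incubation 37 °C; cpd 40 hr 37 °C; CellTiter-Glo 20 min RT; luminescence (ATP) read. qHTS concentration-response, Hill fit → AC50. Tamoxifen, doxorubicin as positive controls.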
# [9] = Cellular Toxicity (caspase-3) HepG2 (AID 654; active = well fitted curve in the direction sought with a large enough effect; an effect the other way counts as inactive or inconclusive;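 note: cells exposed to compound for 16 hours before reading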); conditions: HepG2 caspase-3 activation, luminescence; series mostly up to 92.2 µM
# Outline: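 Luminescent Caspase-Glo 3/7 readout after 16 hr compound exposure of human hepatocellular carcinoma HepG2 cells at 37 °C; qHTS concentration-response, normalized DMSO = 0%, 100 uM tamoxifen = 100%; AC50 by standard Hill equation.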
# [10] = Cellular Toxicity (caspase-3) Jurkat (AID 655; active = well fitted curve in the direction sought with a large enough effect; an effect the other way counts as inactive or inconclusive;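 note: cells exposed to compound for 16 h at 37 °C before reading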); conditions: Jurkat caspase-3 activation, luminescence; series mostly up to 92.2 µM
# Outline: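 Jurkat cells (5000/well) in complete medium exposed 16 h at 37 C; caspase-3/7 activity read by Caspase-Glo luminescence after 20 min at room temperature. Normalized to DMSO and 100 uM tamoxifen; AC50 from Hill fits.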
# [11] = Cellular Toxicity (caspase-3) HUV-EC-C (AID 656; active = well fitted curve in the direction sought with a large enough effect; an effect the other way counts as inactive or inconclusive); conditions: HUV-EC-C cells, caspase-3 activation (apoptosis), vehicle = 0, 100 µM tamoxifen = 100%; series mostly up to 92.2 µM
# Outline: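 HUV-EC-C cells (1000/well) in complete medium, compound-treated 16 h at 37 °C; caspase-3/7 activity read by Caspase-Glo 3/7 luminescence. Normalized to DMSO (basal) and 100 uM tamoxifen (100%); AC50 from Hill-equation concentration-response fits.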
# [12] = Cellular Toxicity (caspase-3) SHSY5Y (AID 657; active = well fitted curve in the direction sought with a large enough effect; an effect the other way counts as inactive or inconclusive); conditions: SH-SY5Y caspase-3 activation, DMSO zero, 10 µM staurosporine = 100%; series mostly up to 91.7 µM
# Outline: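 SH-SY5Y human neuroblastoma cells, 1500/well, exposed to compound for 16 hours at 37 °C in complete medium. Caspase-3/7 activity read by Caspase-Glo luminescence after 1 hr at room temperature, normalized to DMSO and 10 uM staurosporine; AC50 from Hill fit.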
# [13] = Cellular Toxicity (caspase-3) BJ (AID 658; active = well fitted curve in the direction sought with a large enough effect; an effect the other way counts as inactive or inconclusive); conditions: BJ fibroblasts, luminescence, normalized: DMSO 0%, staurosporine 100%; series mostly up to 91.7 µM
# Outline: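 Caspase-Glo 3/7 luminescence, read 1 hr after reagent at room temperature, in normal BJ fibroblasts exposed 16 hours at 37 °C. AC50 values from Hill-equation concentration-response, scaled between DMSO basal and 10 uM staurosporine as 100%.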
# [14] = Cellular Toxicity (caspase-3) MRC-5 (AID 659; active = well fitted curve in the direction sought with a large enough effect; an effect the other way counts as inactive or inconclusive); conditions: MRC-5 cells, luminescence; Potency: caspase-3 activation; series mostly up to 91.7 µM
# Outline: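 Luminescent Caspase-Glo 3/7 read-out (1 h, room temperature) after a 16 h, 37 °C compound exposure of MRC-5 lung fibroblasts at 1500 cells/well. Concentration-response AC50 from Hill equation; 0% DMSO, 100% 10 uM staurosporine.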
# [15] = Cellular Toxicity (caspase-3) Mesangial (AID 660; active = well fitted curve in the direction sought with a large enough effect; an effect the other way counts as inactive or inconclusive;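 note: cells exposed to compound for 16 h before the caspase read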); conditions: mesangial cells, normalized: DMSO 0%, 100 µM tamoxifen 100%; series mostly up to 91.7 µM
# Outline: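 Luminescent Caspase-Glo 3/7 readout (aminoluciferin substrate cleavage, 20 min RT) after 16 h compound exposure at 37 °C of normal human mesangial cells. Signal increase normalized between DMSO basal and 100 uM tamoxifen; Hill-equation AC50.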
# [16] = Cellular Toxicity (caspase-3) H-4-II-E (AID 663; active = well fitted curve in the direction sought with a large enough effect; an effect the other way counts as inactive or inconclusive;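 note: cells exposed to compound for 16 hr before readout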); conditions: H-4-II-E rat hepatoma, scaled: DMSO 0%, 100 µM tamoxifen 100%; series mostly up to 92.2 µM
# Outline: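 Caspase 3/7 activation measured by luminescent aminoluciferin substrate cleavage after 16 hr compound treatment of H-4-II-E cells in complete medium. Increase normalized between DMSO (basal) and 100 uM tamoxifen (100%); Hill-equation AC50 from concentration-response.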
# [17] = Cellular Toxicity (caspase-3) Hek293 (AID 664; active = well fitted curve in the direction sought with a large enough effect; an effect the other way counts as inactive or inconclusive;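 note: cells exposed to compound for 16 h at 37 °C before readout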); conditions: HEK293 caspase-3 activation, DMSO = 0%, 100 µM tamoxifen = 100%; series mostly up to 92.2 µM
# Outline: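 Luminescent Caspase-Glo 3/7 readout (aminoluciferin release) in HEK293 cells after 16 h compound treatment, 37 °C. Normalization: DMSO = basal, 100 uM tamoxifen = 100% stimulation. Concentration-response fitted with standard Hill equation for AC50.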
# [18] = Cellular Toxicity (caspase-3) N2a (AID 665; active = well fitted curve in the direction sought with a large enough effect; an effect the other way counts as inactive or inconclusive;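 note: compound exposure lasted 16 h at 37 °C before readout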); conditions: N2a cells, luminescence, normalized: DMSO 0%, 10 µM staurosporine 100%; series mostly up to 92.2 µM
# Outline: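 Luminescent Caspase-Glo 3/7 readout in N2a mouse neuroblastoma cells after 16 h compound exposure at 37 °C. Signal scaled to DMSO (basal) and 10 uM staurosporine (100%). Concentration-response fitted with Hill equation for AC50.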
# [19] = Cellular Toxicity (caspase-3) NIH 3T3 (AID 666; active = well fitted curve in the direction sought with a large enough effect; an effect the other way counts as inactive or inconclusive); conditions: NIH 3T3 caspase-3 activation, apoptosis/toxicity, 0% DMSO, 100% is 100 µM tamoxifen; series mostly up to 92.2 µM
# Outline: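 NIH 3T3, 1000 cells/well, 5 hr settle then 16 hr compound at 37°C; Caspase-Glo 3/7, 20 min RT, luminescence. DMSO = basal, 100 uM tamoxifen = 100%. Hill-equation AC50, qHTS.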
compound,measurement,setting,value
CC1=C(CC(=O)O)c2cc(F)ccc2/C1=C\c1ccc(S(C)=O)cc1 (stereo unspecified),"activity, negative = inhibition",[1]; at 17.2 µM (top of the series),0.939%
same,"activity, negative = inhibition",[1]; at 38 µM (top of the series),9.67%
same,Potency,[2],> 46 µM and > 20.6 µM
same,outcome,[3],inactive
CCCc1c(OCCCCc2nn[nH]n2)ccc(C(C)=O)c1O,"activity, negative = inhibition",[1]; at 17.2 µM (top of the series),-12.8%
same,Potency,[2],> 20.6 µM
CC(CN1c2ccccc2Sc2ccccc21)N(C)C (stereo unspecified),"activity, negative = inhibition",[1]; at 17.2 µM (top of the series),-1.09%
NC1CCN(c2cccc(Cl)n2)CC1,"activity, negative = inhibition",[1]; at 38 µM (top of the series),-14.3%
same,Potency,[2],> 46 µM
same,Potency,[4],inactive
same,outcome,[3],inactive
same,outcome,[5],inactive
CC[C@H]1CN2CCc3cc(OC)c(OC)cc3[C@@H]2C[C@@H]1C[C@H]1NCCc2cc(OC)c(OC)cc21,"activity, negative = inhibition",[1]; at 17.2 µM (top of the series),-96.7% (active)
same,Potency,[2],> 20.6 µM
CNCCC(Oc1ccc(C(F)(F)F)cc1)c1ccccc1 (stereo unspecified),"activity, negative = inhibition",[1]; at 17.2 µM (top of the series),4.05%
Cc1cc(CC(=O)O)n(C)c1C(=O)c1ccc(Cl)cc1,"activity, negative = inhibition",[1]; at 17.2 µM (top of the series),8.99%
same,Potency,[2],> 20.6 µM
same,Potency,[4],inactive
same,Potency,[6],inactive
same,Potency,[7],inactive
same,Potency,[8],inactive
same,outcome,[3],inactive
same,Potency,[9],inactive
same,Potency,[10],inactive
same,outcome,[11],inactive
same,outcome,[12],inactive
same,outcome,[13],inactive
same,Potency,[14],inactive
same,outcome,[15],inactive
same,outcome,[16],inactive
same,outcome,[17],inactive
same,outcome,[18],inactive
same,outcome,[19],inactive
CCCn1cnc2c1c(=O)n(CCCCC(C)=O)c(=O)n2C,"activity, negative = inhibition",[1]; at 38 µM (top of the series),10.7%
same,Potency,[2],> 46 µM
same,Potency,[4],inactive
same,outcome,[3],inactive
same,outcome,[5],inactive
CN(C)CCOC(C)(c1ccccc1)c1ccccn1 (stereo unspecified),"activity, negative = inhibition",[1]; at 17.2 µM (top of the series),5.21%
NS(=O)(=O)c1cc2c(cc1Cl)NC(CSCc1ccccc1)=NS2(=O)=O,"activity, negative = inhibition",[1]; at 17.2 µM (top of the series),-11% and 0.218%
same,Potency,[2],> 20.6 µM
same,Potency,[4],inactive
same,outcome,[3],inactive
NS(=O)(=O)c1cc2c(cc1C(F)(F)F)NC(Cc1ccccc1)NS2(=O)=O (stereo unspecified),"activity, negative = inhibition",[1]; at 17.2 µM (top of the series),1.32%
C[C@@H]1C[C@H]2[C@@H]3C[C@H](F)C4=CC(=O)C=C[C@]4(C)[C@@]3(F)[C@@H](O)C[C@]2(C)[C@@]1(O)C(=O)CO,"activity, negative = inhibition",[1]; at 17.2 µM (top of the series),-0.0687%
COc1ccc2c(c1)C(=O)N(CCc1ccc(S(=O)(=O)NC(=O)NC3CCCCC3)cc1)C(=O)C2(C)C,"activity, negative = inhibition",[1]; at 17.2 µM (top of the series),-7.41%
same,Potency,[2],> 20.6 µM
same,Potency,[4],inactive
same,outcome,[3],inactive
CCC(=O)c1ccc(O)cc1,"activity, negative = inhibition",[1]; at 17.2 µM (top of the series),-0.905%
same,Potency,[2],> 20.6 µM
CCCCOc1cc(C(=O)OCCN(CC)CC)ccc1N,"activity, negative = inhibition",[1]; at 17.2 µM (top of the series),-0.0669%
same,Potency,[2],> 20.6 µM
same,Potency,[4],inactive
same,outcome,[3],inactive
Cc1ncc([N+](=O)[O-])n1CC(O)CCl (stereo unspecified),"activity, negative = inhibition",[1]; at 17.2 µM (top of the series),0.729%
same,Potency,[2],> 20.6 µM
Nc1ccc(S(=O)(=O)NC(=O)c2ccccc2)cc1,"activity, negative = inhibition",[1]; at 17.2 µM (top of the series),-0.201% and -5.16%
same,Potency,[2],> 20.6 µM
same,Potency,[4],inactive
same,outcome,[3],inactive
